Only some compounds are listed: those with a hit (about 0.28% of all), similar ones and a draw of the others.
hcGAS inh = human cGAS inhibition; recombinant h-cGAS, ATP depletion, Kinase-Glo luminescence; inhibition, % at 12.5 µM; 290,000 tested, 0.081% active;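 also: 0% = vehicle reaction and 100% = reaction without DNA for no activity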
NPYLR7 agonist = activates Aedes aegypti NPYLR7 receptor; 270,000 tested, 0.15% active; activation, % at 10 µM; HEK293T NPYLR7/Galpha15, GCaMP6s calcium fluorescence; in the data active = activation above about 40%;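 also: 0% = vehicle and 100% = reference agonist at the receptor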
mcGAS inh = mouse cGAS inhibition by luminescence | Q8C6L5 | recombinant cGAS, Kinase-Glo ATP depletion luminescence | inhibition, % at 12.5 µM | 160,000 tested, 0.15% active | AID 1259399;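 also: 0% = negative control wells and 100% = reference inhibitor with no enzyme activity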
Target sequence (Q8C6L5 whole entry, looked up): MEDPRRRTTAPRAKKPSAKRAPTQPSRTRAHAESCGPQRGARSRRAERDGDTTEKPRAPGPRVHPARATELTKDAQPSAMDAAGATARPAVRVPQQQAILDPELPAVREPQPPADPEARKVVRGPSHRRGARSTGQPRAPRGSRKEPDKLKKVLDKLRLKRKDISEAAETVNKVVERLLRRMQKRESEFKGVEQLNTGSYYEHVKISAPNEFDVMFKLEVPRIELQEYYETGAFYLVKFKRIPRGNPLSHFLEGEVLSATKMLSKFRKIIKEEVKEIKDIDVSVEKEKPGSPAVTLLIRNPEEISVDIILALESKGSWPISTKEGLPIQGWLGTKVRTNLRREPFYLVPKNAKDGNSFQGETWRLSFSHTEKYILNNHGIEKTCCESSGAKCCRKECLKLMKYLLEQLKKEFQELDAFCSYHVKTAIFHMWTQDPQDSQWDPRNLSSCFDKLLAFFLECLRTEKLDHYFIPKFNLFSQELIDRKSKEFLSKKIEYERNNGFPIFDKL
The depositor's hits bear a star; x = no result shown; + = active, no number; ! = a repeat was not active. Rule as the data show it, unless noted: active = inhibition above about 40%; inactive = the rest.

SMILES	hcGAS inh	NPYLR7 agonist	mcGAS inh
COC(C(=O)Nc1ccnn1C1CCN(C(=O)Cc2c(C)noc2C)CC1)c1ccccc1 (stereo unspecified)	-3	-1	-4
Cc1cc(O)c(CN2CCN(C)CC2)c2c1C(=O)/C(=C/c1ccncc1)O2	-3	26	-2
CSC(=S)N/N=C(/c1ccccc1)c1ccccn1	64*	-1	6
CC(C)(C)c1ccc(-c2nc3ccc(Cl)cn3c2NCc2ccccc2)cc1	-6	-4	-7
COC1CCN(C(=O)Nc2cccc(C#N)c2)CC(=O)N(C)c2ccccc21 (stereo unspecified)	8	-6	-1
CCOc1cc(C=C2N=C(c3ccc(Cl)cc3)OC2=O)ccc1OCC(=O)N(C)C	-8	18	-8
O=C(O)C1Nc2ccc(Br)cc2C2C=CCC12 (stereo unspecified)	39	1	85*
O=S(=O)(Nc1cc(F)ccc1F)c1cccc(Br)c1	-7	4	x
COC(=O)C1CCN(S(=O)(=O)c2cc(Br)ccc2Br)CC1	4	5	x
CC1(C)O[C@@H]2C[C@@](OCc3cccc(Cl)c3)(C(=O)NCC3CC3)CC(OCc3ccc(C(F)(F)F)cc3)[C@@H]2O1 (stereo partly specified)	-10	1	-4
CN(Cc1n[nH]c(=O)[nH]1)Cc1cn(C)nc1-c1ccc(C2CCCCC2)cc1	-11	4	x
O=C(CCl)N1CCN(c2ccc(O)cc2)CC1	4	-8	11
O=C1CCCC2Nc3ncnc(Cl)c3OC12 (stereo unspecified)	6	77*	x
Cc1cc(C)c2c(C)c(C(=O)NCC(C)(C)NS(C)(=O)=O)sc2n1	-5	0	x
COc1cccc(CN2C(=O)c3cccc(N)c3C2=O)c1	-8	43*	x
O=C(NC1CCCN(c2cccc(F)c2)C1)c1csnn1 (stereo unspecified)	-1	x	x
c1cc(-c2noc(CC3CSCCN3)n2)cs1 (stereo unspecified)	-7	2	x
Cc1cc(O)c(CN2CCN(CCO)CC2)c2c1C(=O)/C(=C/c1cccs1)O2	-4	28	-7
O=S(=O)(c1ccccc1)c1cnc2ccccc2c1Nc1ccccc1	-5	3	-4
O=C(CCl)Nc1ccc(Cl)cc1[N+](=O)[O-]	-5	-1	14
CCCN(Cc1cccnc1OC)C1CCN(C(=O)c2ccccc2)CC1	-6	4	x
Cc1cc(=O)n2[nH]cc(-c3ccc(F)cc3)c2n1	-7	-14	x
Cc1nc(=O)c(-c2ccccc2)c(C)n1-c1ccccc1O	-3	80*	-6
CCC(O)CN(Cc1ccccc1)Cc1ccccc1C (stereo unspecified)	-3	7	-6
Cc1noc(C)c1C(=O)Nc1ccc(OC(F)F)cc1	-13	2	x
SMILES	hcGAS inh	NPYLR7 agonist	mcGAS inh
O=C(O)Cc1sc(-c2cccs2)nc1-c1ccc(Cl)cc1	7	8	x
O=C(CN1CCc2ccccc2C1)N1N=C(c2ccccc2F)CC1c1ccc(Cl)cc1 (stereo unspecified)	60*	15	-3
Cc1cc(C)c2oc(=O)n(C3CCN(C(=O)c4ccc5c(c4)OCO5)CC3)c2c1	-7	2	-6
CCN1CC(=Cc2cc(C)n(C3CC3)c2C)C(=O)C(=Cc2cc(C)n(C3CC3)c2C)C1	-12	48*	x
CC(NC(=O)c1ccc2c(c1)OCCCO2)c1ccc(Cl)s1 (stereo unspecified)	-1	-4	x
COCCN=Cc1cc(I)cc(I)c1O	77*	51*	x
Cc1cc(=O)n2[nH]cc(-c3ccccc3Cl)c2n1	46*	3	26
Cc1oc2ccc(OCC(=O)c3ccc(Cl)cc3)cc2c1C(=O)OC(C)C	-4	-2	-8
CNc1ccc(-c2ccc(OC)nc2)cn1	-17	2	x
Cc1cc(C=C2SC(N)=NC2=O)c(C)n1C1CC1	-10	4	x
CNC(=O)c1cnc(/C=C/c2cc(OC)c3c(c2)OCCO3)s1	3	-7	x
Nc1ncnc2c1ncn2C1O[C@H](CO)[C@@H](O)[C@@H]1O (stereo partly specified)	-9	-4	-5
COc1ccc(CN2CCN(Cc3cccn3-c3ncccn3)CC2CCO)c(F)c1 (stereo unspecified)	1	-5	x
CS(=O)(=O)c1ccc(-c2cccc3c2OC(CNC(=O)c2cc[n+]([O-])cc2)C3)cc1 (stereo unspecified)	-6	76*	-10
COc1ccc(-c2cccc(-c3ccc(NC(=O)c4c(F)cccc4F)cc3)n2)cc1	-2	1	-4
CCOc1cccc(C=C2Oc3cc(O)ccc3C2=O)c1OC	-4	70*	x
COc1cc(C2Nc3ccccc3-c3nnc(SC)nc3O2)cc(Br)c1OC (stereo unspecified)	-9	-1	-3
CCCNC(=O)N1CCN(c2nc3c(s2)CN(C(=O)CC)CC3)CC1	-6	x	-6
CC(NC(=O)c1nn(-c2ccc(Cl)cc2)c(=O)n(Cc2ccc(C(F)(F)F)cc2)c1=O)c1ccccc1 (stereo unspecified)	-4	5	-4
O=C(OCN1C(=O)c2ccccc2C1=O)c1ccccc1	-15	22	x
C[n+]1ccc(C=CC(=O)c2ccc3c4c(cccc24)CC3)cc1	17	1	20
CC(=O)Nc1c(-c2cc(C)cc(C)c2)nc2cc(C)ccn12	0	-4	1
COc1cc(C(=O)C=Cc2ccc(C#N)cc2)ccc1O	-10	1	64*
COc1ccc(/C=C2\Oc3c(ccc4c3CN(C3CC3)CO4)C2=O)cc1	-4	3	-8
O=C1CSC(=S)N1N=Cc1ccc([N+](=O)[O-])o1	4	3	59*
SMILES	hcGAS inh	NPYLR7 agonist	mcGAS inh
Cc1ccc(-c2ccc(/C=N\Nc3nc4nonc4nc3Nc3ccc(Br)cc3)o2)cc1Cl	3	-2	84*
Cc1cnc(C(=O)OCC(=O)C(C#N)c2nc(C)cs2)cn1 (stereo unspecified)	-7	1	x
c1ccc(CNc2nc(NCCc3ccncc3)c3sccc3n2)cc1	-11	59*	x
CC(C)C(C(=O)O)N1C(=O)/C(=C/c2ccc(O)cc2)SC1=S (stereo unspecified)	-3	68*	-5
COc1ccc(OC)c(CCNc2nc3cnc(-c4cccc5ccccc45)cc3n2C)c1	-6	59*	-7
CCN1CCc2c(sc(NC(=O)COc3ccccc3)c2-c2nc3ccccc3s2)C1	2	53*	-1
COc1ccc(CN(C(=O)Nc2ccccc2C(F)(F)F)C(C)C)cc1OS(C)(=O)=O	-6	-1	-6
Cc1cc(O)c(CN2CCCCC2)c2c1C(=O)/C(=C/c1cc3ccccc3o1)O2	-4	50*	-5
COCCN(CCC(=O)NCc1ccccc1)c1nc(C2CC2)nc2ccccc12	-9	-6	-6
Cc1cc(O)c(C=O)c2c1C(=O)Oc1c(C)c(O)c3c(c1O2)C(O)OC3=O (stereo unspecified)	42*	-8	x
COc1cc(C=NN2C(=O)CSC2=S)cc(Br)c1O	-10	20	-2
CCC(C)NC(=O)CN(C)C(=O)c1csc(Nc2cccc(C(F)(F)F)c2)n1 (stereo unspecified)	-9	x	-6
COc1ccc([C@@H](C)n2c(CCN)n[nH]c2=O)cc1	-5	x	-15
Cc1cccc(CN2CCN(c3ccc(Cl)cc3)C(=O)C2C)c1 (stereo unspecified)	-3	-1	74*
Clc1ccc(-c2nnc(-c3ccncc3)o2)c(Cl)c1	5	5	-1
Nc1c(NC(=O)N2CCN(C3CCCC3)CC2)c(-c2ccc(Cl)cc2)nn1-c1ccccc1	164*	5	x
CCCCN(C)C1=CC2=CC(=C(C#N)C#N)CCC2CC1 (stereo unspecified)	-9	+	-5

Source: PubChem BioAssay
